Test results published in PubChem BioAssay AID651789 (National Center for Advancing Translational Sciences (NCATS), 2012).
Results filed as inconclusive are left out. Activity calls are given as the source filed them. Calls follow the shape of the dose curve; as a rule, active = well fitted inhibition curve with a large enough effect; inconclusive = small, poorly fitted or top-dose-only effect; inactive = no such curve, though single readings can be large or run the other way.

test: Acumen qHTS Assay for Inhibitors of the mTORC1 Signaling Pathway in WT MEF Cells: Hit Validation; conditions: Acumen imaging; series mostly up to 37.3 µM; activity change, negative = inhibition: at the top concentration; also: nearly all actives have a fitted effect of over 60% in size;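 as to activity change, negative = inhibition: phospho-rpS6 Ser235/236 immunofluorescence normalised to propidium iodide cell stain; percent of cells above a cutoff set by 7.5 nM rapamycin treated wells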
Summary of the method: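 Read-out is immunofluorescent phospho-rpS6 (Ser235/236) normalised to PI-stained cell number, reported as % active cells using a 7.5 nM rapamycin threshold. Cells: WT or Tsc2-/-, p53-/- MEFs, compound-exposed 24 h at 37C; PI count also tracks viability.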
Potency is read from the fitted curve at half-maximal effect.

Activity change, negative = inhibition, inactive:
CCc1ccc(S(=O)(=O)c2c(C(=O)c3ccc(C)c(C)c3)cnc3ccccc23)cc1 -21.5%
Cc1ccccc1Oc1nc2ccccn2c(=O)c1/C=C(\C#N)c1nc2ccccc2[nH]1 58.4%
CCCCOC(=O)c1ccc(NC(=O)c2ccc3c(c2)CCN3S(=O)(=O)c2ccccc2)cc1 4.42%
CCOc1ccc(S(=O)(=O)Nc2ccc(OC)c(Cl)c2)c2cccnc12 -2.29%
CC(CNC(=O)c1ccc(Nc2nc3ccccc3n3nnnc23)cc1)c1ccccc1 (stereo unspecified) 65.1%
O=C(Nc1ccc(Cl)cc1)C1CCC(CNS(=O)(=O)c2ccc(Br)s2)CC1 (stereo unspecified) -8.29%
COc1cccc(/C=C(\C#N)c2nc3ccc(C)cc3[nH]2)c1 -27.4%
CCCCOc1ccc(Cn2c(=O)sc3ccccc32)cc1 14.4%
O=S(=O)(c1ccccc1)n1nc(-c2ccc(Cl)cc2)nc1NCc1ccccc1 -20.8%
O=C(Nc1cccc(NC(=O)c2ccccc2Cl)c1)c1cccc(Br)c1 9.16%

Potency, active:
CCS(=O)(=O)c1ncc(Cl)c(C(=O)N2CCN(c3ccc(OC)cc3)CC2)n1 10.4 µM
CCC1=Nc2cc(C(=O)NC3CCCC3)ccc2Sc2ccc(Br)cc21 1.85 µM
Cc1ccc(Nc2nc(C(N)=O)c(NC(=O)c3ccccc3Br)s2)cc1 3.69 µM
CC1=Nc2cc(C(=O)NC3CCCC3)ccc2Sc2ccc(Cl)cc21 0.826 µM
COc1ccc(N(Cc2ccccc2)C(=O)c2nc(S(C)(=O)=O)ncc2Cl)cc1 2.07 µM
COc1cc(OC)c(NC(=O)Nc2ccc3c(c2)N(C)C(=O)c2ccccc2S3)cc1Cl 5.21 µM
